# Source: the supplement of paper PMC12350171
# Structures can show the parent of a compound that is named as a salt. Values without a mark were called inactive.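 The calls were made as follows: active = AUC significantly below DMSO controls by Student t-fit with adjusted P under 0.01; inactive = not significantly reduced.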
# Test system: Haemophilus parainfluenzae
# Assay: growth AUC normalised to DMSO control (fraction of control); higher = less growth inhibition, active = hit call of the paper
# Conditions: 20 µM
# Summary of the method: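 Hemin and NAD were added to the medium for Haemophilus parainfluenzae. All pathogens, after two anaerobic passages, were inoculated at a starting OD578 of 0.01 into pre-reduced mGAM plates with 20 μM compound and 1% DMSO under breathable seals, and OD578 was read hourly for 24 h in three biological replicates. AUC of each growth curve was obtained with the trapezoidal rule up to the exponential-to-stationary transition and normalised to DMSO controls from the same plate.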
row,Structure (SMILES),growth AUC normalised to DMSO control
1,COc1ccc2[nH]c([S+]([O-])Cc3ncc(C)c(OC)c3C)nc2n1 (stereo not drawn) [Tenatoprazole],0.978
2,O=C(NCCN1CCOCC1)c1ccc(Cl)cc1 [Moclobemide],0.971
3,NS(=O)(=O)Cc1noc2ccccc12 [Zonisamide],0.981
4,COCC(=O)Nc1c(I)c(C(=O)NCC(O)CO)c(I)c(C(=O)N(C)CC(O)CO)c1I (stereo not drawn) [Iopromide],1.03
5,Nc1ccc(C(=O)O)c(O)c1 [Aminosalicylic acid],1.09
6,CN[C@@H]1[C@@H](O)[C@@H](O[C@@H]2[C@@H](O)[C@H](O[C@H]3OC(CN)=CC[C@H]3N)[C@@H](N)C[C@H]2N)OC[C@]1(C)O [Sisomicin sulfate],0.864
7,CC(=O)N(CC(O)CO)c1c(I)c(C(=O)NCC(O)CO)c(I)c(C(=O)NCC(O)CO)c1I (stereo not drawn) [Iohexol],0.981
8,CN1CCC(=C2c3ccccc3CC(=O)c3sccc32)CC1 [Ketotifen fumarate],0.997
